Screening results as filed in PubChem BioAssay.
Only some compounds are listed: those with a hit (about 2.4% of all), similar ones and a draw of the others.
D2 PAM-1: positively modulates the human D2 dopamine receptor allosterically; P14416; HEK293 T-REx D2, calcium flux, EC20 dopamine potentiation; potentiation, % at 10 µM; 0.34% of 340,000 active;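 active = potentiation over 3 SD above the plate norm, cut at about 30% in these data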; note: 0% is about no effect
Target sequence (P14416 whole entry, looked up): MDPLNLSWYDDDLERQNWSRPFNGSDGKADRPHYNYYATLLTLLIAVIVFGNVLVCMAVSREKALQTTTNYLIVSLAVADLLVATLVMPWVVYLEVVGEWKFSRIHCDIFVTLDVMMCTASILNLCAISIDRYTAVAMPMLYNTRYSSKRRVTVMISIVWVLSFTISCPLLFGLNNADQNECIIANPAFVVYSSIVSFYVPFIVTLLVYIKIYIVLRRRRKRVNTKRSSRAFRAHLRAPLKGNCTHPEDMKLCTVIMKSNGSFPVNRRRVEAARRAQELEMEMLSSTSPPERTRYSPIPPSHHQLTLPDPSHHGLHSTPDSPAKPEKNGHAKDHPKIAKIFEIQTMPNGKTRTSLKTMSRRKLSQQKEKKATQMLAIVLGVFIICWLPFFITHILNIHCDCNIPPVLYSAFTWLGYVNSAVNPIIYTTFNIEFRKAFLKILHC
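Potentiation of an EC20 dopamine calcium response is measured in a force-coupled, tetracycline-inducible Hek293 Trex D2 line. Compound-only kinetic reads over 180 s flag agonists before dopamine addition.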
D2 ag-1: activates the human D2 dopamine receptor. P14416. HEK293 T-REx D2 cells, calcium flux agonist mode. activation, % at 2 µM. 0.53% of 340,000 active. AID 485358;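 active = activation over 3 SD above normal in the single-dose calcium agonist read, cut at about 30% in these data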; note: 0% is about no effect
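HEK293 Trex D2 cells, tetracycline-induced, o/n 30 C 5% CO2; no-wash Ca dye, RT 30–90 min; 10-cycle baseline, 23 nl cpd added, kinetic Ca read 180 s; agonist hits = positive Ca response.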
D2 antag: antagonists of human D2 dopamine receptor | P14416 | AID 485344 | HEK293 TREx D2 cells, calcium flux, dopamine EC80 | 2% of 340,000 active | inhibition, % at 10 µM; in the data active = inhibition above about 30%; inactive = below that, where a call was filed; note: 0% is about no effect
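In this primary screen, negative modulation is detected by tracking calcium flux after an EC80 dopamine challenge in inducible HEK293 T-REx D2 cells preexposed to test compound for 180 s.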
D2 PAM-2: potentiates the human D2 dopamine receptor allosterically. P14416. DiscoveRx D2 beta-arrestin cells, luminescence, 90 min; 100% = 57 uM dopamine signal. potentiation, % (concentration not given with the values). 0.23% of 360,000 active. AID 624464; in the data active = potentiation above about 50%
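PathHunter D2 cells, attached overnight at 37 deg C, received compound in DMSO plus dopamine at EC20 (50 nM final) for 90 min at 37 deg C. Beta-arrestin recruitment was read as luminescence after 1 h with detection reagent at ambient temperature.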
D2 ag-2: agonists of human D2 dopamine receptor (beta-arrestin) | P14416 | DiscoveRx PathHunter D2 beta-arrestin, luminescence, 90 min; 100% = 57 uM dopamine signal | activation, % (test concentration not listed) | AID 624465 | 0.084% of 360,000 active; in the data active = activation above about 40%
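Agonist mode: compounds alone added to overnight-plated D2 PathHunter cells for 90 min at 37 C, with 57 uM final dopamine (EC100) defining full response. Beta-arrestin recruitment detected by chemiluminescent reagent, read after 1 h at ambient temperature.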
Numbers without * were called inactive.

COc1cccc(CNC(=O)CSc2nc3ccccc3nc2Cc2ccc(C)cc2)c1OC was read as D2 PAM-1 -6 and D2 ag-1 0.
`COc1ccc(CCNC(=O)COC(=O)c2cccs2)cc1` gave D2 PAM-1 -2, D2 ag-1 -1, D2 antag 37*, D2 PAM-2 -8 and D2 ag-2 -1.
For COc1cc(C2CC(=O)Oc3c(C(CCN4CCCC(C)C4)c4ccc(N(C)C)cc4)c(OC)cc(OC)c32)cc(OC)c1OC (configuration not stated) the results were D2 PAM-1 -18, D2 ag-1 0, D2 antag 44*, D2 PAM-2 -24 and D2 ag-2 1.
For COc1cc(=O)[nH]c(SCc2c(F)c(F)c(F)c(F)c2F)n1 the results were D2 PAM-1 95*, D2 ag-1 -1, D2 antag -1, D2 PAM-2 -5 and D2 ag-2 3.
`CC(C)NC(=O)C1(c2ccccc2)CCOCC1` gave D2 PAM-1 35*, D2 ag-1 1, D2 antag -26, D2 PAM-2 -16 and D2 ag-2 -3.
`COc1ccccc1C(=O)N1CCC(N2CCN(c3ccccc3OC)CC2)CC1` gave D2 PAM-1 -28, D2 ag-1 9, D2 antag 38*, D2 PAM-2 -21 and D2 ag-2 0.
`CC1(N=Cc2cc(Cl)ccc2O)COP(=O)(Nc2ccccc2)OC1` (configuration not stated) gave D2 PAM-2 -20 and D2 ag-2 -5.
For CCC1COCCS(=O)(=O)N1Cc1cccc(Cl)c1 (configuration not stated) the results were D2 PAM-1 4, D2 ag-1 0, D2 antag 47*, D2 PAM-2 -5 and D2 ag-2 -2.
CCOC(=O)C1CCN(Cc2ccc(OC)cc2OC)CC1 was read as D2 PAM-1 12, D2 ag-1 -1, D2 antag 23, D2 PAM-2 -15 and D2 ag-2 0.
Screening COc1ccc(CC(=O)Nc2ccc(-c3noc(-c4cc(OC)c(OC)c(OC)c4)n3)cc2)cc1 returned D2 PAM-1 42*, D2 ag-1 0, D2 antag -25, D2 PAM-2 -16 and D2 ag-2 3.
`Cc1cc(/C=C2/C(=O)N(C)C(=S)N2C)ccc1N1CCCC1` gave D2 PAM-1 -1, D2 ag-1 32*, D2 antag 26, D2 PAM-2 3 and D2 ag-2 1.
Screening CCOc1nc(OCC)c2[nH]c(C(=O)O)c(Br)c2n1 returned D2 PAM-2 5 and D2 ag-2 -1.
`CCc1ccc2c(CN3CCc4cc(OC)c(OC)cc4C3)cc(=O)oc2c1` gave D2 PAM-1 -26, D2 ag-1 26, D2 antag 32*, D2 PAM-2 -18 and D2 ag-2 0.
`COC(=O)c1ccccc1NC(=O)c1c(NC(=O)c2ccco2)sc2c1CCC(C(C)(C)C)C2` (configuration not stated) gave D2 PAM-1 22 and D2 ag-1 2.
`COc1cc2cc(CCCOC(=O)c3ccc(C#N)cc3)oc(=O)c2cc1OC` gave D2 PAM-1 6, D2 ag-1 0, D2 antag -3, D2 PAM-2 -3 and D2 ag-2 2.
`CCN1C(=O)c2ccccc2Sc2ccc(C(=O)NCCCN3CCCCC3)cc21` gave D2 PAM-1 -12, D2 ag-1 0, D2 antag 25, D2 PAM-2 -33 and D2 ag-2 -4.
For Cc1nn(Cc2ccc([N+](=O)[O-])cc2)c(=O)n1-c1c(F)cccc1F the results were D2 PAM-1 -1, D2 ag-1 0, D2 antag 37*, D2 PAM-2 -8 and D2 ag-2 1.
Screening CCc1ccc(-n2c(SCC(=O)NC(C)CC)nc3n[nH]c(C)c3c2=N)cc1 (configuration not stated) returned D2 ag-1 1.
Screening COc1cc2[nH]c(C(=O)N3CCN(C)CC3)cc2c(OC)c1OC returned D2 PAM-1 8, D2 ag-1 2, D2 antag 5, D2 PAM-2 -4 and D2 ag-2 -3.
`Cc1ccccc1CNC(=O)c1cnc2sc(N3CCC(C)CC3)nn2c1=O` gave D2 PAM-1 -1 and D2 ag-1 -1.
`O=C(NCC(c1ccco1)N1CCN(c2ccccc2F)CC1)C(=O)NC1CCCC1` (configuration not stated) gave D2 PAM-1 -6, D2 ag-1 26, D2 antag 4, D2 PAM-2 2 and D2 ag-2 -2.
Screening C=CCOc1ccccc1CN1CCC(Oc2ccc(C(=O)N3CCCCC3)cc2)CC1 returned D2 PAM-1 -21, D2 ag-1 0, D2 antag 47*, D2 PAM-2 -46 and D2 ag-2 -4.
`CCN(CC)c1ccc2cc(-c3nc4ccccc4n3C)c(=O)oc2c1` gave D2 PAM-1 -8, D2 ag-1 72*, D2 antag 40*, D2 PAM-2 6 and D2 ag-2 2.
CC(NC(=O)Cn1cnnn1)c1cccc(C(F)(F)F)c1 (configuration not stated) was read as D2 PAM-1 38*, D2 ag-1 -2, D2 antag -18, D2 PAM-2 -4 and D2 ag-2 1.
`CON/C=C(\C=Nc1ccc(Cl)cc1Cl)c1ncc(C(F)(F)F)cc1Cl` gave D2 PAM-1 -5, D2 ag-1 1, D2 antag 19, D2 PAM-2 -3 and D2 ag-2 -2.
Screening COc1ccc(CNc2ncnc3c2c(-c2ccccc2)cn3-c2ccc(C)c(Cl)c2)cc1 returned D2 PAM-1 -8 and D2 ag-1 1.
For O=C(CCS(=O)(=O)c1cc2c(cc1Cl)NC(=O)CO2)NCCc1ccccc1 the results were D2 PAM-1 -3, D2 ag-1 1, D2 antag -3, D2 PAM-2 0 and D2 ag-2 -7.
`Cc1ccc(N(C(=O)c2csnn2)C(C(=O)NC(C)(C)C)c2cccs2)cc1` (configuration not stated) gave D2 PAM-1 9, D2 ag-1 0, D2 antag 7, D2 PAM-2 -9 and D2 ag-2 -1.
For O=C(CCN1C(=O)c2ccccc2S1(=O)=O)N1CCN(c2ccc(F)cc2)CC1 the results were D2 PAM-1 -9, D2 ag-1 0, D2 antag 33*, D2 PAM-2 -3 and D2 ag-2 -6.
`CN(CC1COCCO1)C(=O)c1cc(COc2c(F)cccc2F)on1` (configuration not stated) gave D2 PAM-1 -10, D2 ag-1 -1, D2 antag -6, D2 PAM-2 -10 and D2 ag-2 -4.
`Cc1ccc2[nH]c(=O)c(CN(Cc3ccco3)C(=O)c3ccncc3)cc2c1` gave D2 PAM-1 0, D2 ag-1 0, D2 antag -2, D2 PAM-2 -2 and D2 ag-2 0.
CC(C(=O)O)c1ccc(C(=O)c2ccccc2)s1 (configuration not stated) was read as D2 PAM-1 8, D2 ag-1 -1, D2 antag 4, D2 PAM-2 -12 and D2 ag-2 -7.
